The list is not random: actives were taken first. Their share in the collection is about 0.71%.
FXIIa inh mix – factor XIIa (human) inhibition, mixture screen. P00748. purified FXIIa, fluorogenic substrate, pooled mixtures. inhibition, % at 5 µM. 62,000 compounds, 0.2% hits
C1s inh – human complement C1s inhibition; mean inhibition % of two 10-compound mixtures (active compounds read high), % at 5 µM (by protocol); 62,000 compounds, 0.16% hits; P09871; AID 538; purified C1s, fluorogenic AMC substrate, pooled mixtures;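 active = inhibition above 20% in each of the two 10-compound mixture wells holding the compound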
FXIa inh mix – blocks human factor XIa in pooled compound mixtures. purified FXIa, fluorogenic substrate. inhibition, % at 5 µM. 62,000 compounds, 0.19% hits. AID 680;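 also: each value is inhibition by a whole ten-compound pool holding the compound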
Htt clearance – compounds clearing mutant huntingtin protein; inhibition, % at 1.5 µM; HeLa Exon1htt(103Q)mCFP, aggregate imaging; zero = plate's median compound well; 47,000 compounds, 0.42% hits; AID 853;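 active = inhibition of aggregate fluorescence above about 70%, also judged a hit by eye on the cell image, limit read from the data, passing the limit was not always enough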;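 also: cells exposed to compound for three days before fixation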
Cathepsin G inh – blocks human cathepsin G enzyme activity; purified enzyme, AMC-tetrapeptide fluorescence, pooled mixtures; 62,000 compounds, 0.2% hits; inhibition, % at 5 µM (by protocol);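 active = inhibition above 20% in each of the two mixture wells holding the compound; inactive = inhibition of 20% or less in either well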
Target sequence (P08311 21-244 limits assumed): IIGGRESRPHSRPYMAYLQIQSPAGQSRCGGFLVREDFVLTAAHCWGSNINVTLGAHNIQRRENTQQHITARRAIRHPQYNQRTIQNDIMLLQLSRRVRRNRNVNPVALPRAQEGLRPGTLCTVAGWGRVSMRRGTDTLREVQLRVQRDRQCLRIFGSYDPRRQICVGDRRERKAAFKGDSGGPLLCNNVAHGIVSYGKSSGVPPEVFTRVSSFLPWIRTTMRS
A number is an active result; i = inactive; nt = not tested or not shown. Rule as the data show it, unless noted: active = inhibition above about 20% (passing the limit was not always enough); inactive = the rest.

SMILES | FXIIa inh mix | C1s inh | FXIa inh mix | Htt clearance | Cathepsin G inh
CCOC(=O)c1c(NC(=O)c2cc(C3CC3)on2)sc2c1CCCC2 | i | i | i | nt | i
COc1ccccc1C1c2c(oc3ccc(Cl)cc3c2=O)C(=O)N1c1cc(C)on1 (configuration not stated) | i | i | i | nt | i
O=C(c1cc(-c2ccccc2O)on1)N1CCc2ccccc2C1 | i | i | i | i | i
O=C(c1noc2c1CCc1ccccc1-2)N1CCc2ccccc2C1 | i | i | i | nt | 30.5
CC(=O)Nc1ccc(N/C=C/C(=O)C(C)(C)C)cc1 | i | i | 21.2 | i | i
CC(C)C(CC(=O)N1CCCCC1)C1CCOC(C)(C)C1 (configuration not stated) | i | i | i | i | 27.8
CN(CCOc1ccc(Cl)cc1)c1ccc(S(=O)(=O)N2CCCCC2)cn1 | i | i | 39.8 | nt | i
NC(=O)C1CCN(CC(=O)N2c3ccccc3CCc3ccccc32)CC1 | 29.8 | i | i | nt | i
CC(C)(C)NCC1(CO)SC(N)=NC1=O (configuration not stated) | i | i | i | nt | i
O=C(CSc1nncs1)NC(=O)NCc1ccccc1 | i | i | i | nt | i
CCOc1ccc(Nc2nc(C)cc(C)c2C#N)cc1 | i | i | i | 77.0 | i
COc1ccc(-c2cc(C(=O)NCc3ccc(Cl)cc3)no2)cc1OC | i | i | i | i | 55.3
Cc1ccc2c(c1)c1c(n2CC(O)Cn2c(C)nc3ccccc32)C(=O)CCC1 (configuration not stated) | i | i | i | nt | i
COC(=O)c1ccccc1NC(=O)c1cc(-c2ccc(OC)c(OC)c2)on1 | i | i | i | 71.0 | i
COC(=O)c1sc(N2C(=O)C(O)=C(C(=O)c3ccc(C)o3)C2c2ccc(F)cc2)nc1C (configuration not stated) | i | i | 39.8 | i | 58.8
CC(=O)Nc1ccc(N/C=C/C(=O)c2ccco2)cc1 | i | i | i | i | i
C/C(Cl)=C/Cn1c(=O)c2c(nc(Br)n2Cc2ccccc2)n(C)c1=O | i | i | i | i | i
NC(=O)CSCc1ccc(Br)cc1 | i | i | i | nt | i
Cc1ccc2c(c1)c1c(n2CC(O)Cn2c(C)nc3ccccc32)/C(=N\O)CCC1 (configuration not stated) | i | i | i | 100.0 | i
O=C(c1noc2c1CCc1ccccc1-2)N1CCCc2ccccc21 | i | i | i | i | 39.2
CCOC(=O)c1sc(NC(=O)C(CC)Sc2nnc3c4ccccc4n(C(C)C)c3n2)nc1C (configuration not stated) | nt | nt | nt | i | nt
CCOc1cccc(C2C(C(=O)c3ccc(C)o3)=C(O)C(=O)N2c2nccs2)c1 (configuration not stated) | i | i | i | nt | i
CC(C)=CC1C(C(=O)Nc2ccc(Br)cn2)C1(C)C (configuration not stated) | i | i | i | nt | i
COc1cccc(-c2cc(C(=O)NCc3ccc(Cl)cc3)no2)c1 | i | i | i | i | i
Cc1csc(SCC(=O)NC(=O)NCc2ccccc2)n1 | i | i | i | 77.9 | i
SMILES | FXIIa inh mix | C1s inh | FXIa inh mix | Htt clearance | Cathepsin G inh
O=C(O)CSCc1ccc(Cl)cc1 | 65.4 | i | i | i | i
O=C(O)c1cn[nH]c1-n1cnnn1 | i | i | i | i | i
COc1cccc(-c2cc(C(=O)NCCc3ccccc3)no2)c1 | i | i | i | nt | 22.3
O=C(c1noc2c1CCc1ccccc1-2)N1CCOCC1 | i | i | i | i | 36.5
O=C(c1cccnc1)N1CCCc2ccccc21 | i | i | i | nt | i
COc1ccc(Nc2nc(C)cc(C)c2C#N)cc1 | i | i | i | nt | i
CC(=O)CSc1nnc(-c2ccc(S(=O)(=O)N3CCC(C)CC3)cc2)o1 | nt | nt | nt | i | nt
CCOC(=O)Cc1nnc(NC(=O)C(CC)Sc2nnc3c4ccccc4n(C)c3n2)s1 (configuration not stated) | i | 22.3 | i | nt | i
CC(C)(C)NC(=O)c1ccc2c(c1)N(CC(=O)N1CCN(c3ccc(F)cc3)CC1)C(=O)C(C)(C)O2 | i | i | i | i | i
O=c1[nH]n(CC2COC3(CCCCC3)O2)c(=O)c2ccccc12 (configuration not stated) | i | i | i | nt | i
COc1ccc(-c2cc(C(=O)NCc3ccccc3)no2)cc1OC | i | i | i | nt | i
COc1ccc(CNC(=O)c2cc(-c3ccc(OC)c(OC)c3)on2)cc1 | i | 22.4 | i | nt | 31.7
CCCCNC(=O)c1cc(-c2ccc(OC)c(OC)c2)on1 | i | i | i | i | i
CC(C)(C)OC(=O)N1CCC[C@H]1C(=O)NCC1CCC(C(=O)O)CC1 (some centres not stated) | i | i | i | nt | i
